Reference: PubChem BioAssay (NCI)
This is part of a sample that, as a whole, favours compounds with a hit. Of some 83,000 tested, about 20% had one in any assay.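 Growth was measured after 48 h exposure to one concentration of compound in 96-well plates. Values under 10 count as active.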 Activity calls are given as the source filed them.

These compounds were tested on MDA-MB-468 breast (assay: NCI-60 one-dose screen, 48 h (100 = growth as untreated, 0 = no growth, -100 = all killed)). Settings: 10 µM unless noted.

Row | SMILES | growth
1 | O=C(O)COc1ccc(F)cc1 | 98.8% (inactive)
2 | CCCCCCCC/C=C/CCCCCCCC1=NC(C)(C)CN1C(C)(C)CO | -91.5% (active)
3 | O=[N+]([O-])c1ccc(-c2cc3c(Nc4ccc(Sc5nc6ccccc6s5)c(Cl)c4)ncnc3s2)cc1 | 26.1% (inactive)
4 | O=C=NC(c1ccccc1)(c1ccccc1)c1ccccc1 | 118% (inactive)
5 | Oc1[nH]c2ccccc2c1/C=c1/ccc2c(c1)N=C(c1cc(F)cc(F)c1)N=2 | 20.6% (inactive)
6 | O=C(/C=C1\C(=O)N(Cc2ccc([N+](=O)[O-])cc2)c2ccccc21)c1ccc(OCCN2CCCCC2)cc1 | -63.1% (active)
7 | Cn1cc(-c2csc(-c3cn(C)c4ccc(F)cc34)n2)c2cnccc21 | -49.2% (active)
8 | COc1ccccc1-n1c(-c2csc(NC(C)=O)n2)n[nH]c1=S | 100% (inactive)
9 | COc1cc(CN(CCC(O)N2CCCC2=O)Cc2ccc3c(c2)OCO3)cc(OC)c1OC (stereo not given) | 119% (inactive)
10 | CSc1nc(N)n2nccc2n1 | 114% (inactive)
11 | CN(C)CCCOc1c2ccccc2nc2c1oc1ccc(Cl)cc12 | -3.66% (active)
12 | Clc1ccc(-c2nc3ccccc3s2)cc1Cl | 110% (inactive)
13 | COc1cnc2c(c1)C(=O)c1c-2n(CCCNC2=NCCS2)c(=O)c2cc(Cl)ccc12 | -4.65% (active)
14 | CCN(Cc1ccc(CN(CC)C(=O)C(Cl)(Cl)Cl)cc1)C(=O)C(Cl)(Cl)Cl | 62.5% (inactive)
15 | CCOC(=O)c1c2c(c(C)n1Cc1ccccc1)-c1nc(N)ncc1CC2 | 100% (inactive)
16 | CCCCCCCOc1cccc(/C=C2\N=C3SCCCN3C2=O)c1 | 89.2% (inactive)
17 | CCC1CCC(C)NC1 (stereo not given) | 92.4% (inactive)
18 | COc1cc(/C=C/C(=O)/C=C/c2cc(OC)c3c(c2)OCO3)cc2c1OCO2 | 76.2% (inactive)
19 | Cc1cc(N(CCCNc2ccnc3cc(Cl)ccc23)Cc2ccccn2)nc(N2CCOCC2)n1 | 78.8% (inactive)
20 | N#Cc1ccc(-c2ccc3c(c2)NC(=O)/C3=C\c2ccc[nH]2)cc1 | -18.2% (active)

Row | SMILES | growth
21 | O=C1NC(=Nc2ccc(S(=O)(=O)Nc3nccs3)cc2)S/C1=C\c1coc2ccccc2c1=O | 99.9% (inactive)
22 | CN(C)c1ccc(Nc2cc(-c3cccc(OC(F)(F)F)c3)nc3ccc(N4CCCC4)cc23)cc1 | -48.1% (active)
23 | CCCCC(C=O)(C=C=C(C)C)CC (stereo not given) | 108% (inactive)
24 | C=CC[N+]1(CC)CCN=C1CCCCCCCCCCCCCCCCC (stereo not given) | -82.6% (active)
25 | COC(=O)c1nc(-c2ccccc2)oc1S(=O)(=O)NCC(c1ccc(Cl)cc1)N1CCCCC1 (stereo not given) | 37% (inactive)
26 | CCOC(=O)c1cc(C(=O)c2cc(OC)cc(OC)c2)n2nc(C)ccc12 | 29.8% (inactive)
27 | CC(=O)Nc1nc(C)c(C(=O)N/N=C/c2cccs2)s1 | 98.8% (inactive)
28 | Clc1ccc(-c2cc(-c3ccccc3)nc(N3CCN(CCCNc4ccnc5cc(Cl)ccc45)CC3)n2)cc1 | -34% (active)
29 | Cc1ccc(OCCCCCCNCCO)c(C)c1 | -15.9% (active)
30 | CC(C)CCOC(=O)c1ccccc1 | 115% (inactive)
31 | COc1ccc2[nH]c(O)c(C(=Nc3ccc(N(C)C(=O)CN4CCN(C)CC4)cc3)c3ccccc3)c2c1 | 58.1% (inactive)
32 | Cc1c(C(=O)C(SC(=S)N2CCOCC2)SC(=S)N2CCOCC2)nnn1-c1ccc([N+](=O)[O-])cc1 | 92.7% (inactive)
33 | O=C(C[P+](c1ccccc1)(c1ccccc1)c1ccccc1)c1ccccc1 | 103% (inactive)
34 | O=C1NC2(Nc3ccccc31)C(=O)Nc1c(Cl)cc(Cl)cc12 (stereo not given) | 112% (inactive)
35 | Fc1ccc(-c2nc(-c3ccc(-c4nc5ccc(F)cc5[nH]4)cc3)no2)cc1 | 56.2% (inactive)
36 | Cc1nc(-c2ccccc2)sc1CC#N | 104% (inactive)
37 | O=C(Nn1c(NCC(=O)N2c3ccccc3Sc3ccccc32)nnc1-c1ccc(O)cc1)c1ccccc1 | 104% (inactive)
38 | COc1ccc(-c2c3c(N)nc(-c4ccncc4)nc3nc3c2c(C)nn3-c2ccccc2)cc1 | 72.7% (inactive)
39 | COc1cc(Cn2c(SCC(=O)Nc3cc(OC)c(OC)c(OC)c3)nc3ccccc3c2=O)cc(OC)c1OC | 72.7% (inactive)
40 | CSc1nc2ncnc(SC)c2[nH]1 | 106% (inactive)
